In the library only some 14% were active in any assay of this set; here they are far more common.
Pf growth 48h – P. falciparum growth inhibition at 48 hours (one generation); P. falciparum luciferase growth in erythrocytes, 48 h; Potency, µM (top dose mostly 28.7 µM), for the others: top-dose activity change, negative = inhibition, hits mostly inhibitors; hit rate 5.9% among 310,000; also: potency is read from the fitted curve at half-maximal effect
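Firefly luciferase activity from engineered P. falciparum reports growth; inhibitors lower the luminescent signal. Cultures contained 2% hematocrit erythrocytes at 0.1% final parasitemia.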
FBPA Giardia inh – inhibitors of Giardia lamblia fructose-1,6-bisphosphate aldolase; hit rate 0.71% among 290,000; purified Giardia FBPA; A8B2U2; Potency, µM (highest dose often 59.6 µM), for inactives: top-dose activity, negative = inhibition, hits mostly inhibitors; AID 2451; also: potency is read from the fitted curve at half-maximal effect; nearly all actives have a fitted effect of over 55% in size
Target sequence (A8B2U2 whole entry, looked up): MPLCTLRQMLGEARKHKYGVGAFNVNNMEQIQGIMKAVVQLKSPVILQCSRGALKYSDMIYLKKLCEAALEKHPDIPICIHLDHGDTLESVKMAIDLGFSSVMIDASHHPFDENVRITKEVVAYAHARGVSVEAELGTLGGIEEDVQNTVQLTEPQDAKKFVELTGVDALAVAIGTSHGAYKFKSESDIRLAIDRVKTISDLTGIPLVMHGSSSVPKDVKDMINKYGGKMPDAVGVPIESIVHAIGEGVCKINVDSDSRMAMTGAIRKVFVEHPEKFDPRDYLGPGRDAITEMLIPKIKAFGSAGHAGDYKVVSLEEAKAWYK
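Giardia FBPA (40 nM reagent) was preincubated 10 min at RT with compound (up to 57.5 uM final), then substrate plus GAPDH/TPI/NAD/arsenate coupling system with diaphorase/resazurin was added; resorufin fluorescence (525/598 nm) was read after 20 min.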
HCMV antiviral – inhibitors of human cytomegalovirus. HFF cells, HCMV-luciferase reporter, 72 h; stronger effect = lower value. activity change, negative = inhibition, % at 57.5 µM. hit rate 4.5% among 410,000. AID 1259415; in the data active = activity change below about -60%; inconclusive = no clear call, values can overlap the other calls; inactive = above about -39%
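Luciferase read-out from HCMV-luciferase-infected HFFs (MOI 1 PFU/cell) 72 h post infection at 37C; compounds added after 16 h cell attachment; activity normalized between buffer-only basal and Salinomycin (10uM) inhibitor controls.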
Pf growth 96h – inhibits malaria parasite growth, 96 h. AID 504834. hit rate 6.9% among 320,000. Potency, µM (doses to about 28.7 µM), for the others: at the highest dose activity change, negative = inhibition, hits mostly inhibitors. P. falciparum luciferase reporter growth, 96 h; also: potency is read from the fitted curve at half-maximal effect
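Compounds incubated with erythrocytes infected by luciferase-expressing P. falciparum (2% hematocrit, 0.05% parasitemia final) for 96 hours, 37 C in 5% CO2. Growth inhibition scored as decreased luciferase luminescence.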
Sm TGR block – inhibitors of Schistosoma mansoni thioredoxin glutathione reductase | Q962Y6 | purified TGR, DTNB reduction, TNB absorbance 405 nm | Potency, µM (doses to about 114 µM), for inactives: at the top dose activity change, negative = inhibition, hits mostly inhibitors | hit rate 3% among 360,000; also: potency is read from the fitted curve at half-maximal effect; nearly all actives have a fitted effect of over 60% in size
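Kinetic colorimetric format: TGR-catalysed, NADPH-driven DTNB reduction monitored via TNB absorbance. Enzyme dispensed at 20 nM; compound exposure 15 min at room temperature before reaction start.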
Active calls of the source: *; ? = inconclusive; · = no result given; [ ] = dose if it differs, or a comment. Unless noted, calls follow the shape of the dose curve; as a rule, active = well fitted curve in the direction sought with a large enough effect; inconclusive = small, poorly fitted or top-dose-only effect, or another doubt; inactive = no such curve, though single readings can be large; an effect the other way counts as inactive or inconclusive. % is scaled to controls: 0 for no effect and ±100 for the full control effect.

SMILES | Pf growth 48h | FBPA Giardia inh | HCMV antiviral | Pf growth 96h | Sm TGR block
N#CCC(=O)Nc1ccc(C(=O)OCC(=O)c2ccc3c(c2)NC(=O)CO3)cc1 | 13µM* | · | 0 | ? | -23%
CCOC(=O)N1CCC(N2CCCC(C(=O)c3ccc4cc(OC)ccc4c3)C2)CC1 (centres undefined) | 8.3µM* | 0% | -12 | ? | -10%
O=C(c1cc(C(F)(F)F)cc(C(F)(F)F)c1)N1CCC2(CCCN(c3ccncc3)C2)CC1 | · | 14% | · | · | ·
CN(C(=S)NC(=O)C1CC1)c1ccc(O)cc1 | 82% | · | ? | 127% | ?
O=C(CSc1ccc(-c2cccnc2)nn1)Nc1ccccc1C(F)(F)F | -15% | · | ? | 10µM* | 0%
CCc1nc2c(OCc3ccc(Cl)cc3Cl)cccn2c1N(C)C(=O)C1CC1 | · | · | 17 | · | ·
CCOC(=O)Cc1csc2nc(-c3ccccc3)cn12 | · | · | 8 | · | ·
O=C(CNC(=O)N1CC(=O)Nc2ccccc21)Nc1ccc(Cl)cc1Cl | · | · | 3 | · | ·
O=C1c2cccc3cccc(c23)C(=O)N1CCN1CCN(CC(O)COc2ccc3ccccc3c2)CC1 (centres undefined) | ? | 5% | -63* | ? | -7%
C=C(C)COc1ccc(-c2n[nH]c(C)c2-c2ccc(OC)c(OC)c2)c(O)c1 | ? | -15% | -84* | ? | 5%
COc1ccc(C(=O)CCN2CCCC(C)C2)cc1 (centres undefined) | -19% | 6% | -28 | 243% | 0.28µM*
CCn1c(=O)cc(OCC(=O)N2CCN(c3cccc(Cl)c3)CC2)c2ccccc21 | · | · | 11 | · | -8%
c1ccc(-c2nc3nc4ccccc4nc3n2Cc2ccco2)cc1 | -35% | -14% | 66 | -3% | 10µM*
COc1ccc(CCNc2ccc(C(CC(N)=O)NC(=O)c3ccc(Br)cc3)cc2[N+](=O)[O-])cc1 (centres undefined) | ? | 0% | -72* | ? | 0%
CCOC(=O)C1C(c2cccc([N+](=O)[O-])c2)C2C(=O)NN=C2CC1(C)O (centres undefined) | 5% | 5% | -15 | 20% | 3%
CCN1C(=O)[C@@H]2[C@@H](c3ccc(-c4ccc(OC)cc4)cc3)N3CCC[C@@]3(C(=O)OC)[C@@H]2C1=O | 9.3µM* | · | -36 | 12µM* | -29%
COC(=O)c1cc2c(-c3ccccc3)cc3ccccn3c-2c1C(=O)OC | · | -8% | -4 | 3.7µM* | -16%
NC(=O)CC(NC(=O)c1ccccc1)c1ccc(NC2CCCCCCC2)c([N+](=O)[O-])c1 (centres undefined) | 10% | 15% | -99* | -98% | 0%
Cc1ccc(C2C(C#N)=C(N)N(N(C)C)C3=C2C(=O)CCC3)cc1 (centres undefined) | -9% | -17% | 43 | -11% | -6%
COc1ccc(NC(=O)CSc2nnc(-c3ccncc3)o2)c([N+](=O)[O-])c1 | 17% | -11% | 34 | ? | -21%
O=C(c1cccc(Cl)c1)N1c2nc(-c3ccco3)nn2C2(CCCCC2)[C@@H]2CCCC[C@@H]21 | · | · | -28 | · | -25%
COC(=O)C1=C(c2ccccc2OCc2ccccc2)C[C@@H]2CC[C@H]1N2C(=O)NCc1ccc(C(C)(C)C)cc1 | 6.6µM* | · | -16 | ? | 6%
CCN(CC)S(=O)(=O)c1cccc(-c2nnc(SCC(=O)NCCC3=CCCCC3)n2N)c1 | -16% | 1% | -24 | 12µM* | -3%
COc1ccc(OC)c(N)c1 | 9.3µM* | ? | 9 | 17µM* | -43%
CC(=O)OC1CC[C@@]2(C)C(=CC[C@H]3[C@@H]4CC[C@H](C(C)=O)[C@@]4(C)CC[C@@H]32)C1 (some centres undefined) | · | 2% | · | · | ·
SMILES | Pf growth 48h | FBPA Giardia inh | HCMV antiviral | Pf growth 96h | Sm TGR block
CCOCCn1c(=O)c2c(nc3n2CC(C)CN3Cc2ccccc2)n(C)c1=O (centres undefined) | ? | 8% | -38 | ? | -9%
COc1ccc(Cn2c(=N)c(C(=O)NCC3CCCO3)cc3c(=O)n4ccccc4nc32)cc1 (centres undefined) | ? | 2% | 7 | ? | 3%
COc1cccc(-c2ccc(NC(=O)C3CCCN(Cc4nccn4C)C3)cc2)c1 (centres undefined) | ? | · | -11 | 13µM* | -27%
COc1ccccc1N1CCN(C2CCCN(C(=O)c3snnc3C)C2)CC1 (centres undefined) | 0% | · | -21 | 13µM* | -1%
CC(=O)N1c2ccc(S(=O)(=O)NCC3CCC(C(=O)NC4CCCCC4)CC3)cc2CC1C (centres undefined) | -22% | 8% | -8 | ? | -5%
CC(=O)Nc1ccc(N/C=C2/CCCC2=O)cc1 | 28% | -12% | -5 | 0% | ?
CC(C)NC(=O)N(C)C[C@H]1OCc2cn(nn2)CCCC(=O)N([C@H](C)CO)C[C@@H]1C | · | · | -3 | · | ·
COC(=O)NC(NS(=O)(=O)c1ccccc1)(C(=O)OC)C(F)(F)F (centres undefined) | 0% | 1% | 48 | -22% | 9%
C=CCNC(=O)c1ccc(-c2ccc([N+](=O)[O-])cc2)o1 | 64% | -1% | ? | 31% | 18µM*
c1ccc2c(c1)Nc1cc3ccccc3cc1S2 | -21% | ? | 6 | 1.9µM* | 3%
COc1ccccc1-c1coc2c(CN3CCC(C)CC3)c(O)ccc2c1=O | 12µM* | 16% | 98 | ? | -4%
COc1cc(/C=N/NC(=O)c2cc(-c3cccn3C)n[nH]2)cc(OC)c1OC | 6.6µM* | 0% | ? | 23% | ?
CCCNc1nc2c(c(=O)n(C)c(=O)n2C)n1CCc1ccccc1 | -16% | -7% | -65* | ? | 0%
CCCS(=O)(=O)N1CCCC(C(=O)N2CCCCC2)C1 (centres undefined) | -5%[0.00184 µM] | -1% | -17 | 0% | -3%
Cc1ccc(C(=O)CN2CCN(c3ccccn3)CC2)c(C)c1 | 18% | -7% | · | ? | 14µM*
CCCn1c(/C=C/c2cc[n+](C)cc2)nc2ccccc21 | ? | -15% | ? | 13µM* | -23%
Cc1ccc(NC2=NCC(=O)N2Cc2ccc3c(c2)OCO3)c(C)c1 | 4% | -27% | 68 | 35% | 4%
CCCN1CCc2c(sc(NC(=O)C3CCN(S(=O)(=O)c4cccs4)CC3)c2C(N)=O)C1 | ? | · | -15 | ? | -13%
COc1cccc(/C=N/n2c(N)c(S(=O)(=O)c3cccs3)c3nc4ccccc4nc32)c1OC | ? | 8% | -81* | ? | 10%
C=CCNC(=O)NC(=O)CN1C(=O)NC(c2ccccc2)(c2ccccc2)C1=O | 8% | -3% | 13 | 16% | 1%
O=[N+]([O-])c1ccc(NN=Cc2ccccc2O)nc1 | · | · | -98* | · | ·
CC(C)N1C/C(=C/c2ccsc2)C(=O)/C(=C/c2ccsc2)C1 | ? | -30% | -85* | ? | -34%
COc1c(C)cc(C(=O)C2CCCN(C(=O)CCc3scnc3C)C2)cc1C (centres undefined) | -18% | 5% | -62* | 66% | -7%
CCOC(=O)c1c(-c2ccccc2)csc1NC(=O)c1cc2ccccc2oc1=O | 12% | 3% | ? | 13µM* | -5%

Assay outcomes: PubChem BioAssay, National Center for Advancing Translational Sciences (NCATS)
